# High-throughput results deposited in PubChem BioAssay by several laboratories.
# EBI2 block – EBI2 (human) antagonism. EBI2 beta-arrestin recruitment, luminescence, 7a,25-OHC stimulated. P32249. inhibition, % at 5 µM. 360,000 tested, 0.81% active; in the data active = inhibition above about 38%;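 note: enzyme fragment complementation signal reports receptor beta-arrestin coupling in cells; 0% = agonist plus DMSO wells and 100% = wells without agonist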
# Target sequence (P32249 whole entry, looked up, the tested form may be a part): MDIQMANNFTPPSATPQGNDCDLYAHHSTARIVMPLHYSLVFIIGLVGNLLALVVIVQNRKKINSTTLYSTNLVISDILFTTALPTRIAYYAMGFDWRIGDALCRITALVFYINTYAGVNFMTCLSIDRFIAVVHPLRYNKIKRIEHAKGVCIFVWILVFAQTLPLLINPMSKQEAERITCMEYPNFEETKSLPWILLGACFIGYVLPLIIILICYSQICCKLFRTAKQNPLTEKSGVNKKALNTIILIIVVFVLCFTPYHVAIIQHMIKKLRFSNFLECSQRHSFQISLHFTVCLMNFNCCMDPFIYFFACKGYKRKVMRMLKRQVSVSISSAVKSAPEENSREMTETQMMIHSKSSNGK
# tim23-1 inh – inhibits growth of tim23-1 mutant yeast. S. cerevisiae tim23-1 growth, BacTiter-Glo luminescence, 24 h. inhibition, % at 20 µM. 330,000 tested, 1.3% active. AID 463212;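 active = growth inhibition of the mutant yeast at or above 50%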;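 note: temperature-sensitive mutant grown at 25 °C; plate controls were DMSO-treated mutant yeast for no effect and medium wells lacking yeast for full effect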
# tim10-1 inh – tim10-1 yeast growth inhibition | 330,000 tested, 2.2% active | AID 463190 | S. cerevisiae tim10-1 ts strain growth, BacTiter-Glo, 24 h | inhibition, % at 20 µM;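 active = inhibition of at least 40%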;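 note: mutant grown at 25 °C; 0% = DMSO wells with yeast and 100% = wells holding no yeast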
# TIM10 inh – TIM10 yeast growth inhibition. S. cerevisiae TIM10 strain growth, BacTiter-Glo luminescence, 24 h. inhibition, % at 10 µM. 330,000 tested, 1.4% active. AID 463195;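 active = inhibition of 40% or more at the single tested concentration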;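 note: wild-type TIM10 isogenic control strain grown at permissive 25 °C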
# PfHsp90 set2 – reduces growth (ATP signal) of yeast expressing P. falciparum Hsp90; S. cerevisiae expressing PfHsp90, BacTiter-Glo ATP, 48 h; yeast lacking PDR1 and PDR3 efflux regulators; inhibition, % at 9.4 µM; 310,000 tested, 0.32% active;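 active = every replicate shows inhibition above about 80%, whatever the replicate mean, limit read from the data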;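 note: 0% = DMSO neutral controls and 100% = 20 µM radicicol positive controls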
# SKKanGAS inh – blocks kanamycin growth of S. pyogenes SKKanGAS strain | BacTiter-Glo, 6 h | inhibition, % at 7.5 µM | 300,000 tested, 1.3% active | AID 1662;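 active = mean replicate score, as percent of positive control median, at least 50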;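 note: strain carries kanamycin resistance gene driven by streptokinase promoter and grows in 40 µg/ml kanamycin; loss of luminescence reflects streptokinase promoter inhibition or plain growth inhibition; 0% = median of DMSO wells and 100% = positive control at its reference dose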
# tim10-1 conf – tim10-1 yeast growth inhibition, confirmed | shares compounds with tim10-1 inh | S. cerevisiae tim10-1 ts strain growth, BacTiter-Glo, 24 h | inhibition, % at 20 µM | 7,400 tested, 56% active;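 active = inhibition of yeast growth at or above a set limit in either of two repeat tests at 20 µM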;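 note: tim10-1 mutant grown at permissive 25 °C to find synthetic lethal compounds; 0% = DMSO yeast wells and 100% = medium wells without yeast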
# * marks the source's active call; other numbers are inactive results; · = no result given. The list is not random: actives were taken first. Their share in the collection is about 4.7%.
SMILES,EBI2 block,tim23-1 inh,tim10-1 inh,TIM10 inh,PfHsp90 set2,SKKanGAS inh,tim10-1 conf
CN(CC(=O)O/N=C(\N)c1ccc([N+](=O)[O-])cc1)S(=O)(=O)c1ccc2ccccc2c1,-12,34,45*,34,·,4,47*
Cc1cc(C)c(C#N)c(N2CCN(Cc3ccccc3)CC2)n1,7,3,26,3,-6,-16,·
CC(C)(C)C(=O)[C@@H]1[C@@H]2C(=O)N(C3CCCCC3)C(=O)[C@@H]2[C@H]2c3ccccc3C=CN12,4,26,40*,26,4,·,26
Cc1ccc(C)c(OCc2cc(C(=O)NC3CCOC(C)(C)C3)no2)c1 (centres undefined),7,16,8,18,0,21,·
Cc1ccc(SCC2(O)CCN(S(=O)(=O)c3ccc(Cl)cc3)CC2)cc1,28,26,41*,31,·,0,25
Cc1cc(C)c2c(-n3cccc3)c(C(=O)NNS(=O)(=O)c3ccc(Cl)cc3)sc2n1,3,40,43*,32,-17,29,32*
N#Cc1nc(-c2ccco2)oc1N1CCCC1,-4,6,15,-13,-32,-10,·
Cn1c(=O)c2c(n(C)c1=O)n(C)c(=O)n2C,-4,·,·,·,·,·,·
Cc1cc(Nc2nc3ccccc3nc2Cl)n(-c2ccccc2C)n1,9,50,34,24,-1,-5,·
CCOC(=O)/C(=N/Nc1ccccc1)Sc1nnc(CCc2ccccc2)n1-c1ccccc1,9,37,29,28,-17,-3,·
COc1cc(/C=C/C(=O)OCC(=O)c2ccc3c(c2)NC(=O)CO3)ccc1OC(F)F,-8,-19,-1,-11,9,·,·
COc1cc(NC(=O)CSc2nnnn2C2CCCC2)cc(OC)c1,3,-3,97*,4,4,-2,-2
Cc1cccc(CSC(Nc2ccc(F)cc2)=C(C#N)C#N)c1,-13,25,44*,24,-1,20,28
CC(C)c1cc2c(c(O)c1O)[C@@]13CCCC(C)(C)C1CC2OC3=O (some centres undefined),6,28,43*,13,22,15,35*
N=c1n(Cc2ccccc2)c2ccccc2n1CC(O)COc1ccc(Cl)cc1Cl (centres undefined),-1,7,40*,18,-24,·,-1
Cn1c(Sc2ccc(Cl)cc2)c(C=O)c2ccccc21,18,28,16,-4,-25,30,·
Cc1ccc(C(=O)N2CCN(Cc3ccc4c(c3)OCO4)CC2)o1,-4,18,10,-13,16,-1,·
CN(C)c1nc(-c2ccccn2)nnc1-c1ccccc1,-6,2,40*,-2,34,12,21
O=S(=O)(/N=C(/Nc1ccc(Cl)cc1Cl)c1ccccc1)c1cccs1,-1,46,4,37,0,-9,·
O=C(Nc1ccccc1N1CCCC1)C1CCN(C(=O)c2ccc(Cl)cc2)CC1,32,23,3,-3,·,3,·
CN1CCN(C(=O)c2cc(COc3ccc(F)cc3Cl)on2)CC1c1ccccc1 (centres undefined),0,46,36,38,72,3,·
Cc1ccc(/C(N)=N/OC(=O)CN(C)S(=O)(=O)c2ccc(C)cc2)cc1,-3,32,47*,12,-10,-3,20
O=S(=O)(NCCSc1ccc(Cl)cc1)c1ccc2c(c1)OCCO2,3,30,56*,24,-11,2,49*
Cc1ccc(/C=N/NC(=O)NC2CCCCC2)o1,-5,14,14,25,9,-1,·
COc1ccc(OC)c(C2=NS(=O)(=O)N(C)C(C(=O)Nc3ccc(F)cc3F)=C2)c1,17,26,42*,-4,-39,5,19
CN(C1CCCCC1)S(=O)(=O)c1ccc(NC(=O)c2ccco2)cc1,1,42,44*,11,-14,-4,29*
CCCCOC(=O)c1ccc(NC(=O)c2c(N)n(C)c(=O)[nH]c2=O)cc1,·,5,-8,13,·,6,·
Cc1nc2cc(NCc3ccccc3O)ccc2n1Cc1ccccc1,-2,30,8,21,-12,3,·
